Screening data from PubChem.
KB-3-1 tox: kills parental KB-3-1 adenocarcinoma cells | KB-3-1 viability, CellTiter-Glo ATP luminescence, 72 h | Potency, µM (highest dose often 46.1 µM), hits mostly cytotoxic | hit rate 1.4% among 400,000; note: nearly all actives have a fitted effect of over 60% in size
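Parental KB-3-1 viability, qHTS format: 72 h compound exposure, 37 °C; CellTiter-Glo; media-only wells and DMSO plates as controls; concentration-effect fits on corrected data.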
KB-V1 MDR tox: KB-V1 MDR subline cytotoxicity. KB-V1 MDR cells viability, CellTiter-Glo, 72 h. hit rate 3.4% among 400,000. AID 1347076. Potency, µM (top dose mostly 46.1 µM), actives largely listed as cytotoxic; note: nearly all actives have a fitted effect of over 60% in size
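In this primary screen, KB-V1 cells overexpressing P-gp are incubated with library compounds (lowest to highest concentration) for 72 h at 37 degrees C before a luminescent ATP viability read.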
HT1080 IDH1KD tx: kills HT-1080 cells with IDH1 knockdown | AID 686971 | Potency, µM (highest dose often 46.1 µM), usual class: cytotoxic | hit rate 2% among 360,000 | HT-1080 IDH1 knockdown viability, ATP luminescence, 48 h
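HT-1080-IDH1KD cells (IDH1 knocked down), 750/well in RPMI with 5% FBS, treated with compound 48 h at 37 degrees C. Viability by CellTiter-Glo luminescence, normalised to DMSO and no-cell wells; concentration-response curves classed.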
MCF10A rerep: induces DNA re-replication in MCF 10a normal breast cells | MCF 10A DNA re-replication, Hoechst nuclear intensity, 48 h | Potency, µM (titrated, usually from 46.1 µM), hits mostly activators | hit rate 2.9% among 350,000; note: nearly all actives have a fitted effect of over 50% in size
HT1080-NT tox: kills 2HG-producing HT-1080-NT fibrosarcoma cells; Potency, µM (series often up to 46.1 µM), usual class: cytotoxic; AID 686970; HT-1080-NT fibrosarcoma viability, CellTiter-Glo ATP luminescence, 48 h; hit rate 1.6% among 360,000;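 note: NT is the 2HG producing partner of a matched IDH1 knockdown line; nearly all actives have a fitted effect of over 55% in size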
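Read-out is CellTiter-Glo luminescence after 10 minutes at room temperature, following 48 hours' compound treatment of HT-1080-NT cells (750 cells/well, RPMI, 5% FBS, 37 degrees C).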
SW480 rereplic: DNA re-replication induction in SW480 cells. Potency, µM (highest dose often 46.1 µM), most hits filed as activators. SW480 DNA re-replication, Hoechst DNA content imaging, 48 h. AID 624297. hit rate 1.8% among 340,000; note: nearly all actives have a fitted effect of over 55% in size
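Quantitative HTS format with DMSO vehicle controls; 48 hr drug incubation at 37 C, then 40 min Hoechst staining and scanning imager measurement at 405 nm excitation.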
Large screens that a line does not name were inactive. Most compounds without a hit are left out; they make up all but 8% or so of the library. Calls come from the whole dose curve; as a rule, active = well fitted curve in the direction sought with a large enough effect; inconclusive = small, poorly fitted or top-dose-only effect, or another doubt; inactive = no such curve, though single readings can be large; an effect the other way counts as inactive or inconclusive.

COc1ccccc1CNC(=O)CN1C(=O)COc2ccc(S(=O)(=O)Nc3ccccc3)cc21	none (no result: HT1080 IDH1KD tx, MCF10A rerep, HT1080-NT tox, SW480 rereplic)
CCCCCCC[n+]1ccc(/C=C/c2c[nH]c3ccccc23)c2ccccc21	KB-3-1 tox 7.31µM, KB-V1 MDR tox inconclusive (no result: HT1080 IDH1KD tx, MCF10A rerep, HT1080-NT tox, SW480 rereplic)
CCc1ccc(NC(=O)CCn2c(-c3ccc(OC)cc3)cc(C(C)=O)c2C)cc1	none (no result: HT1080 IDH1KD tx, MCF10A rerep, HT1080-NT tox, SW480 rereplic)
CC(C)N(C)c1ncnc2c1ncn2[C@H]1CN(Cc2ccncc2)C[C@@H](CO)O1	none (no result: MCF10A rerep, SW480 rereplic)
CCOCCCn1c(SCC(=O)N2CCOCC2)nc2ccccc2c1=O	KB-V1 MDR tox inconclusive
CCOC(=O)c1c(NC(=O)C(C)N2CCN(C(=O)c3ccco3)CC2)sc2c1CCCC2 (stereo not drawn)	KB-3-1 tox inconclusive, KB-V1 MDR tox inconclusive, MCF10A rerep 15µM
Oc1c(Cl)cc(Cl)cc1/C=N/c1nccs1	MCF10A rerep 15µM
Cc1ccc2c(c1)[C@H]1[C@H](CO2)[C@H](c2ccccc2)[C@]2(C)C(=O)Nc3cc(Cl)ccc3C(=O)N12	KB-3-1 tox inconclusive, KB-V1 MDR tox inconclusive, HT1080 IDH1KD tx inconclusive, MCF10A rerep 9.2µM, HT1080-NT tox inconclusive, SW480 rereplic inconclusive
Oc1ccc(NCc2ccc(OCc3ccccc3)cc2)cc1	KB-3-1 tox inconclusive, HT1080 IDH1KD tx inconclusive, MCF10A rerep inconclusive, HT1080-NT tox 23µM, SW480 rereplic inconclusive
CCOc1cc(/C=C/C(=O)c2ccc3c(c2)OCCO3)ccc1OCC(=O)N(C)C	KB-3-1 tox inconclusive, KB-V1 MDR tox 16.4µM, HT1080 IDH1KD tx 18.4µM, MCF10A rerep inconclusive, HT1080-NT tox inconclusive, SW480 rereplic inconclusive
Cc1nc2c3ccccc3nc(SCC(=O)N3CC(C)CC(C)C3)n2n1 (stereo not drawn)	KB-V1 MDR tox 0.58µM
O=C(Nc1ccc(F)cc1F)N1CCCN(c2ccc([N+](=O)[O-])cn2)CC1	none
O=C(CCn1cnc2onc(-c3ccc(F)cc3)c2c1=O)N1CCN(c2ccccc2F)CC1	none (no result: HT1080 IDH1KD tx, MCF10A rerep, HT1080-NT tox, SW480 rereplic)
O=c1c2ccccc2[nH]c2ccccc12	SW480 rereplic 18µM
Cc1ccc(S(=O)(=O)N2CCCN(S(=O)(=O)c3ccc(C)c(C)c3)CC2)cc1C	KB-V1 MDR tox 4.1µM
COc1ccc(Br)cc1CNC(C)c1ccccc1 (stereo not drawn)	none
O=c1cc(-c2ccccc2)nc2c(-c3ccccc3)c(C(F)(F)F)[nH]n12	KB-V1 MDR tox inconclusive, HT1080 IDH1KD tx inconclusive, MCF10A rerep 8.2µM, HT1080-NT tox inconclusive, SW480 rereplic inconclusive
CCN1C(=NCc2cccc(Cl)c2)N[C@@H](c2cccc(C(F)(F)F)c2)C(C(=O)OC)=C1C	none (no result: HT1080 IDH1KD tx, MCF10A rerep, HT1080-NT tox, SW480 rereplic)
COc1ccc2[nH]c(C(=O)N/N=C/c3ccccc3OC)cc2c1	KB-3-1 tox inconclusive, HT1080 IDH1KD tx inconclusive, HT1080-NT tox inconclusive, SW480 rereplic inconclusive
CS(=O)(=O)N1N=C(c2ccccc2)CC1c1ccc2c(c1)OCO2 (stereo not drawn)	none
Cc1cc(C)c2c(C)c(C(=O)N3CCC(c4nc5ccccc5s4)CC3)oc2c1	none (no result: HT1080 IDH1KD tx, MCF10A rerep, HT1080-NT tox, SW480 rereplic)
CCc1ccccc1N(C)C(=O)c1cc2c(Cl)nc3ccc(C)cc3c2s1	none (no result: HT1080 IDH1KD tx, MCF10A rerep, HT1080-NT tox, SW480 rereplic)
CCOC(=O)c1c(NC(=O)c2ccco2)sc(C(=O)N2CCCC2)c1C	KB-V1 MDR tox 2.3µM
O=c1[nH]c(CSc2nc3ccccc3s2)nc2ccccc12	MCF10A rerep inconclusive
CCN(CC)CCn1nc(C)nc1-c1ccccc1O	KB-V1 MDR tox inconclusive
COc1ccc(Cl)cc1NC(=O)CN(C)C(=O)CN1C(=O)NC(C)(c2ccc3ccccc3c2)C1=O (stereo not drawn)	KB-3-1 tox 10µM, KB-V1 MDR tox inconclusive, HT1080 IDH1KD tx inconclusive, MCF10A rerep inconclusive, HT1080-NT tox inconclusive
NS(=O)(=O)c1ccc(-c2ccc(C=C3C(=O)c4ccccc4C3=O)o2)cc1	KB-V1 MDR tox inconclusive
CCOc1ccc2[nH]c(C(=O)N/N=C/c3ccccc3OC)cc2c1	KB-3-1 tox inconclusive, KB-V1 MDR tox inconclusive, HT1080 IDH1KD tx inconclusive, MCF10A rerep 5.2µM, HT1080-NT tox inconclusive, SW480 rereplic 15µM
O=C(O)c1ccc(/C=N/NC(=O)C(O)(c2ccccc2)c2ccccc2)cc1	SW480 rereplic inconclusive
